Measurements taken from PubChem BioAssay (EPA / NIEHS).
Activity calls are given as the source filed them. How the source made its calls: active means hit-call score of the fitted dose curve at least 0.9, where 1 is the maximum; inactive means score below 0.9.

How the values were obtained:
[1] = ATG_CRE_CIS: Attagene CIS-FACTORIAL HepG2 Assay for human cAMP Responsive Element (CRE) binding protein 3 (AID 2282926); details: HepG2 CRE cis-reporter, Attagene multiplexed mRNA; actives raise or lower the signal
In short: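 Assay format: transient reporter transfection of HepG2, 24 h treatment, total RNA isolation with DNase I step. Reporter abundance read by fluorescence after PCR and capillary separation; DMSO-normalised gain or loss fitting.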

[2] = biological target: CCAAT/enhancer-binding protein beta (Homo sapiens) (UniProt P17676); experiment: ATG_C_EBP_CIS: Attagene CIS-FACTORIAL HepG2 Assay for human CCAAT/Enhancer Binding Protein (C/EBP) beta (AID 2282927); details: HepG2 Attagene cis-factorial transcription factor reporter; actives raise or lower the signal
In short: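 Endogenous C/EBPb-driven reporter transcripts measured in transfected human HepG2 cells at 24 h via RT-PCR and capillary electrophoresis of labelled fragments. Activity fitted in both directions relative to DMSO baseline.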

[3] = ATG_CMV_CIS: Attagene CIS-FACTORIAL HepG2 Assay for human CMV (Internal Marker) (AID 2282928); details: HepG2 CMV promoter reporter, transcription factor profiling; actives raise or lower the signal;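 further: endpoint acts as a background internal control marker rather than a target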
In short: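 24 h chemical treatment, HepG2 with transient multi-reporter transfection; RNA → oligo(dT) RT → PCR → 6-FAM extension → HpaI digest → CE fluorescence. Bidirectional fit, DMSO negative control.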

[4] = ATG_DR4_LXR_CIS: Attagene CIS-FACTORIAL HepG2 Assay for human Liver X Receptor (LXR), DR4 submotif (AID 2282929); details: HepG2 Attagene DR4 cis-reporter, mRNA transcription; actives raise or lower the signal
In short: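 DR4 cis-reporter in HepG2, 24 h exposure. Detection: RT-PCR, 6-FAM labelling, CE fragment analysis. Endpoint fitted bidirectionally, DMSO = baseline.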

[5] = ATG_AP_2_CIS: Attagene CIS-FACTORIAL HepG2 Assay for human Activator Protein 2 (AP-2) (AID 2282932); details: HepG2 AP-2 cis-reporter, Attagene transcription factor profiling; actives raise or lower the signal
In short: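 Endogenous transcription factor activity is reported through transfected multiplex reporter constructs in HepG2, after 24 h of compound exposure. Transcripts were quantified by RT-PCR and capillary electrophoresis of fluorescent fragments. Bidirectional fit against DMSO.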

[6] = ATG_E_Box_CIS: Attagene CIS-FACTORIAL HepG2 Assay for human Enhancer Box (E-box) (AID 2282936); details: HepG2 E-box cis-reporter transcription, actives raise or lower the signal
In short: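 E-box-driven reporter transcripts measured in transiently transfected HepG2 after 24 h exposure: RNA reverse-transcribed, PCR-amplified, fluorescently labelled, digested and resolved by capillary electrophoresis. Gain or loss relative to DMSO.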

[7] = ATG_EGR_CIS: Attagene CIS-FACTORIAL HepG2 Assay for human Early Growth Response 1 (EGR1) (AID 2282938); details: HepG2 Attagene CIS-FACTORIAL EGR reporter mRNA; actives raise or lower the signal
In short: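 Endpoint derived by bidirectional fitting versus DMSO vehicle. Method: cis-promoter reporter units transfected into HepG2, 24 h dosing, RNA isolation, RT-PCR with 6-FAM primer extension and HpaI digestion, then capillary electrophoresis fluorescence detection.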

[8] = ATG_M_19_CIS: Attagene CIS-FACTORIAL HepG2 Assay for M19 Transcription Factor (Internal Marker) (AID 2282939); details: HepG2 Attagene CIS-FACTORIAL M19 internal marker reporter; actives raise or lower the signal
In short: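 Chemical-treated HepG2 (24 h) with MRTU constructs; reporter transcripts detected by fluorescent RT-PCR fragment analysis on capillary electrophoresis. Internal background marker, DMSO as baseline.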

[9] = ATG_Ets_CIS: Attagene CIS-FACTORIAL HepG2 Assay for human Erythroblast Transformation Specific (ETS) (AID 2282941); details: HepG2 ETS cis-reporter transcription, actives raise or lower the signal
In short: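 Cis-regulated reporter mRNA induction in HepG2 (transient transfection), 24 h exposure, RT-PCR plus capillary electrophoresis detection; DMSO serves as negative control and baseline.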

[10] = biological target: Hepatocyte nuclear factor 3-beta (Homo sapiens) (UniProt Q9Y261); experiment: ATG_FoxA2_CIS: Attagene CIS-FACTORIAL HepG2 Assay for human Forkhead box A2 (FOXA2) (AID 2282942); details: HepG2 cis-reporter transcription factor activity, 24 h; actives raise or lower the signal
In short: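 Measured: reporter mRNA induction or loss in HepG2 transiently carrying multiple cis-regulated reporter units, 24 h after dosing. Quantified by RT-PCR plus capillary electrophoresis, normalised to DMSO.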

[11] = ATG_FoxO_CIS: Attagene CIS-FACTORIAL HepG2 Assay for human Forkhead box O (FoxO) (AID 2282943); details: HepG2 Attagene cis-reporter, FoxO element, mRNA; actives raise or lower the signal
In short: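 Endogenous transcription factor activity read from multiplexed cis-promoter reporter transcripts in transiently transfected HepG2, 24 h after dosing. Reporter RNA measured via RT-PCR plus capillary electrophoresis of FAM-labeled products; gain or loss relative to DMSO.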

[12] = ATG_GATA_CIS: Attagene CIS-FACTORIAL HepG2 Assay for human GATA Binding Protein (AID 2282944); details: HepG2 GATA cis-element reporter, Attagene multiplex mRNA; actives raise or lower the signal
In short: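 Transfected cis-reporter HepG2 cells were treated with chemicals for 24 hours. Total RNA was then converted to cDNA, amplified with reporter-specific primers and analysed by fluorescent capillary electrophoresis, using DMSO-treated wells as baseline.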

[13] = ATG_M_32_CIS: Attagene CIS-FACTORIAL HepG2 Assay for M32 Transcription Factor (Internal Marker) (AID 2282949); details: HepG2 Attagene cis-factorial M32 reporter, mRNA; actives raise or lower the signal;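 further: background control marker of the multiplexed CIS panel rather than a real target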
In short: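 HepG2 transfectants (cis-regulated reporter transcription units) dosed 24 h. Reporter mRNA by RT-PCR plus CE, analysed as gain or loss relative to DMSO.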

[14] = ATG_M_06_CIS: Attagene CIS-FACTORIAL HepG2 Assay for M06 Transcription Factor (Internal Marker) (AID 2282950); details: HepG2 Attagene CIS-FACTORIAL M06 internal marker reporter; actives raise or lower the signal
In short: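 Cells (HepG2, transiently carrying cis-driven reporter units) receive chemical for 24 h before RNA isolation. Reporter cDNA is PCR-amplified, FAM-labelled by primer extension, HpaI-digested and sized on a capillary analyser.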

[15] = ATG_PXRE_CIS: Attagene CIS-FACTORIAL HepG2 Assay for human Pregnane X Receptor Element (PXRE) (AID 2282957); details: HepG2 Attagene CIS-FACTORIAL PXRE reporter, mRNA; actives raise or lower the signal
In short: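 Using HepG2 transfected with multiple reporter transcription units, endogenous factor-driven transcription was scored as reporter mRNA after 24 h exposure.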

[16] = ATG_Sox_CIS: Attagene CIS-FACTORIAL HepG2 Assay for human SRY-box transcription factor (SOX) (AID 2282960); details: HepG2 Attagene cis-factorial SOX reporter, mRNA; actives raise or lower the signal
In short: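 Gain- or loss-of-signal endpoint, fitted bidirectionally with DMSO as negative control. Based on reporter mRNA from transfected HepG2 cells harvested 24 h post-treatment and quantified via RT-PCR and capillary electrophoresis.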

[17] = biological target: Transcription factor Sp1 (Homo sapiens) (UniProt P08047); experiment: ATG_Sp1_CIS: Attagene CIS-FACTORIAL HepG2 Assay for human Specificity Protein 1 (Sp1) (AID 2282961); details: HepG2 Sp1 cis-reporter transcription, actives raise or lower the signal
In short: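 Endpoint reflects endogenous Sp1 transcriptional activity, not an exogenous fusion protein: HepG2 cells with transfected cis-regulated reporters, 24 h dosing, RT-PCR/capillary electrophoresis mRNA read-out, DMSO-normalised bidirectional fit.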

[18] = ATG_SREBP_CIS: Attagene CIS-FACTORIAL HepG2 Assay for human Sterol Regulatory Element Binding (SREBP) (AID 2282962); details: HepG2 Attagene cis-factorial SREBP reporter, mRNA; actives raise or lower the signal
In short: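 Endogenous factor activity is measured in HepG2 through multiplexed reporter units under cis-element control. Following a 24 h incubation, reporter transcripts are reverse-transcribed, PCR-amplified and sized by capillary electrophoresis; activity is fitted in both directions relative to DMSO.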

[19] = biological target: Signal transducer and activator of transcription 3 (Homo sapiens) (UniProt P40763); experiment: ATG_STAT3_CIS: Attagene CIS-FACTORIAL HepG2 Assay for human Signal Transducer and Activator of Transcription 3 (STAT3) (AID 2282963); details: HepG2, Attagene cis-factorial STAT3 reporter transcription; actives raise or lower the signal
In short: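 Readout is reporter transcript quantified by RT-PCR and capillary electrophoresis, with 6-FAM primer extension and HpaI digestion. Total RNA is taken 24 h after dosing transiently transfected HepG2 carrying cis-regulated reporter units. Bidirectional fit against DMSO.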

[20] = ATG_TA_CIS: Attagene CIS-FACTORIAL HepG2 Assay for human TA Basal Promoter (AID 2282964); details: HepG2 Attagene CIS-factorial TA basal promoter reporter; actives raise or lower the signal
In short: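 Background internal-marker endpoint from a 52-component HepG2 cis-reporter panel. Cells treated 24 h; reporter transcripts quantified via RT-PCR and CE fluorescence against DMSO baseline.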

Chain of CCAAT/enhancer-binding protein beta (Homo sapiens) (P17676 whole entry, looked up, the tested form may be a part): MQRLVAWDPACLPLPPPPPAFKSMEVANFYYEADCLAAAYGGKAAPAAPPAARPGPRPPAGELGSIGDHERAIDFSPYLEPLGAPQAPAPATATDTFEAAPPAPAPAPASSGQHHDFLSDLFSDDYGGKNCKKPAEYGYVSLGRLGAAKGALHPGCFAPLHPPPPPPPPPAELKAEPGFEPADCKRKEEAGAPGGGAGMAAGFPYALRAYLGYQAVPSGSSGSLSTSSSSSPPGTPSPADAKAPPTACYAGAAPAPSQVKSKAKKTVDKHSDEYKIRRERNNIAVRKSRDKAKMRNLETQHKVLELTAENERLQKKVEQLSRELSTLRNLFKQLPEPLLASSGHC
Chain of Transcription factor Sp1 (Homo sapiens) (P08047 whole entry, looked up, the tested form may be a part): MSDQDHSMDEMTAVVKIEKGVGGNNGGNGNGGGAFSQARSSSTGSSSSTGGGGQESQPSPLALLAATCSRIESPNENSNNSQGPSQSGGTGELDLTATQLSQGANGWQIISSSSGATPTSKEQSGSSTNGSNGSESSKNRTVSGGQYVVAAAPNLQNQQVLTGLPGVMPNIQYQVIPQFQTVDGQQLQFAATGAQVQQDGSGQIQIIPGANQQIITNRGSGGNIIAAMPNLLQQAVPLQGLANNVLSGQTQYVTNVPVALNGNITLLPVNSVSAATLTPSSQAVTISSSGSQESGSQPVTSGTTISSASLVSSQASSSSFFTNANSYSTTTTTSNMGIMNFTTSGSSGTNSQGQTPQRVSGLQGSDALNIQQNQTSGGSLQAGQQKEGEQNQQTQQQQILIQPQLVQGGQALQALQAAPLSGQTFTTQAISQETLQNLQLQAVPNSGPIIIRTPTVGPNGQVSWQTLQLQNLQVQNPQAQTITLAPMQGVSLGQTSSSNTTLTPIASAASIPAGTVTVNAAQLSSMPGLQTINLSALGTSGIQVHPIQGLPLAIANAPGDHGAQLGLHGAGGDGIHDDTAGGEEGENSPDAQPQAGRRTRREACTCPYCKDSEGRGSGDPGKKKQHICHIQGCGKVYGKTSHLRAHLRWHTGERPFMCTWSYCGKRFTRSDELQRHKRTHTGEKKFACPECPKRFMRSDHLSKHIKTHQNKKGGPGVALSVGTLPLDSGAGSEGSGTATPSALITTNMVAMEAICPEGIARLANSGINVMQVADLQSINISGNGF
Chain of Signal transducer and activator of transcription 3 (Homo sapiens) (P40763 whole entry, looked up): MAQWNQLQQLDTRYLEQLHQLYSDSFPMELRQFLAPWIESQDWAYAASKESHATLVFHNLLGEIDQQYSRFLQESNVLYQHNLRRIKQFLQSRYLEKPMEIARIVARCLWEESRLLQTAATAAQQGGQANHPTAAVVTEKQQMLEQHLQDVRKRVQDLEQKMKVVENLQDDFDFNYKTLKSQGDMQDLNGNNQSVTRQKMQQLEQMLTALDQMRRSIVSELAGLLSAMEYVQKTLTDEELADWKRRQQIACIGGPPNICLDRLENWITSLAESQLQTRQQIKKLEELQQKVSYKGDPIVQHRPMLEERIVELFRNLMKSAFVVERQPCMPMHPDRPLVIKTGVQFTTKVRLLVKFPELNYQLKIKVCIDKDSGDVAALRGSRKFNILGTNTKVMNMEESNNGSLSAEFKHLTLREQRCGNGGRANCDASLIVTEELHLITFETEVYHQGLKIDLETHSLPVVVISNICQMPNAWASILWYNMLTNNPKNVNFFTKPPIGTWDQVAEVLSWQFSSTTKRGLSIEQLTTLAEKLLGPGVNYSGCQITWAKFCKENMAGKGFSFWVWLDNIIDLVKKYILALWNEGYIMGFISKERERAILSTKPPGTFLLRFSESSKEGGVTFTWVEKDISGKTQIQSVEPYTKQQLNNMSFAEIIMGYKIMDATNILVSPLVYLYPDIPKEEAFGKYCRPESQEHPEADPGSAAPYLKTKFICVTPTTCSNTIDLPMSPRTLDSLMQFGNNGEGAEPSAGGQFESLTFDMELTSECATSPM
Chain of Hepatocyte nuclear factor 3-beta (Homo sapiens) (Q9Y261 whole entry, looked up): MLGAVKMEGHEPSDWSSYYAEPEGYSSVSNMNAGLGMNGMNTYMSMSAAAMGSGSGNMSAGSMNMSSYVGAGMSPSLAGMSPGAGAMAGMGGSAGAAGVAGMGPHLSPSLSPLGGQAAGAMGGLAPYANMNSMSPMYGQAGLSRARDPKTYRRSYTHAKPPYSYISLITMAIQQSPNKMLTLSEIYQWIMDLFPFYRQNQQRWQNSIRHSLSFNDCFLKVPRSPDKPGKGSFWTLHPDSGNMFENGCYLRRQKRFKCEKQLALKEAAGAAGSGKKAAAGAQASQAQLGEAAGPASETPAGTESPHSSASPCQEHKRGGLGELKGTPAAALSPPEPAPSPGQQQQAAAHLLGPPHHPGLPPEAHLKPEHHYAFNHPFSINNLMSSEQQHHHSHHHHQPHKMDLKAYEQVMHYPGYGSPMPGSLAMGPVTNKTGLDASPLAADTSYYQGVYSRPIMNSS

## CC(C)CCCCCCCOC(=O)c1ccccc1C(=O)OCCCCCCCC(C)C
[1]
  outcome: inactive
[2]
  outcome: inactive
[3]
  outcome: inactive
[4]
  outcome: inactive
[5]
  outcome: inactive
[6]
  outcome: inactive
[7]
  outcome: inactive
[8]
  outcome: inactive
[9]
  outcome: inactive
[10]
  outcome: inactive
[11]
  outcome: inactive
[12]
  outcome: inactive
[13]
  outcome: inactive
[14]
  outcome: inactive
[15]
  AC50: 1190 nM (active)
[16]
  outcome: inactive
[17]
  outcome: inactive
[18]
  outcome: inactive
[19]
  outcome: inactive
[20]
  outcome: inactive

## O=C(NCNC(=O)NC1C(=O)NC(=O)N1CO)NC1C(=O)NC(=O)N1CO (stereo not given)
[1]
  outcome: inactive
[2]
  outcome: inactive
[3]
  outcome: inactive
[4]
  outcome: inactive
[5]
  outcome: inactive
[6]
  outcome: inactive
[7]
  outcome: inactive
[8]
  outcome: inactive
[9]
  outcome: inactive
[10]
  outcome: inactive
[11]
  outcome: inactive
[12]
  outcome: inactive
[13]
  outcome: inactive
[14]
  outcome: inactive
[15]
  outcome: inactive
[16]
  outcome: inactive
[17]
  outcome: inactive
[18]
  outcome: inactive
[19]
  outcome: inactive
[20]
  outcome: inactive

## CCC[N+](=O)[O-]
[1]
  outcome: inactive
[2]
  outcome: inactive
[3]
  outcome: inactive
[4]
  outcome: inactive
[5]
  outcome: inactive
[6]
  outcome: inactive
[7]
  outcome: inactive
[8]
  outcome: inactive
[9]
  outcome: inactive
[10]
  outcome: inactive
[11]
  outcome: inactive
[12]
  outcome: inactive
[13]
  outcome: inactive
[14]
  outcome: inactive
[15]
  outcome: inactive
[16]
  outcome: inactive
[17]
  outcome: inactive
[18]
  outcome: inactive
[19]
  outcome: inactive
[20]
  outcome: inactive
